AmpC no deterg – inhibitors of E. coli AmpC beta-lactamase without detergent; actives 0.52% (n = 330,000); Potency, µM (titrated, usually from 57.1 µM), hits mostly inhibitors; P00811; AmpC nitrocefin hydrolysis, absorbance 480 nm, 0.0001% Triton; AID 485341; further: nearly all actives have a fitted effect of over 20% in size
Target sequence (P00811 whole entry, looked up): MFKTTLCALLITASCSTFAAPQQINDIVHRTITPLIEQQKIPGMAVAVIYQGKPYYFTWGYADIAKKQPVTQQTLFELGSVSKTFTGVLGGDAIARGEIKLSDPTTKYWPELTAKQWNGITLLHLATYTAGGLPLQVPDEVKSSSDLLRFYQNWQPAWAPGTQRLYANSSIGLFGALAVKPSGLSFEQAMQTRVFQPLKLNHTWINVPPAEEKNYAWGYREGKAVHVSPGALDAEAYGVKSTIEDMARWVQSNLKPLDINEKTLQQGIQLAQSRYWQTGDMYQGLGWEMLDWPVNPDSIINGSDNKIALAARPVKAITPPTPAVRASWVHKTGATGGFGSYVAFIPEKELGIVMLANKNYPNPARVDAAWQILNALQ
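AmpC (5.3 nM in the dispensed reagent) in 20 mM phosphate pH 7.0 with 0.01% (detergent screen) or 0.0001% Triton X-100 was preincubated with compounds for 15 min at room temperature. Nitrocefin was then added from an 800 uM solution, and hydrolysis was followed at 480 nm.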
Pf growth 96h – inhibits malaria parasite growth, 96 h; P. falciparum luciferase reporter growth, 96 h; AID 504834; Potency, µM (highest dose often 28.7 µM), hits mostly inhibitors; actives 6.9% (n = 320,000)
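Two-generation exposure (96 h) targets delayed-death phenotype. Reporter parasites carrying integrated firefly luciferase, in red cells at 2% hematocrit and 0.05% parasitemia final, kept at 37 C, 5% CO2; luminescence loss indicates inhibition.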
Pf growth 48h – inhibits P. falciparum growth in the first generation, 48 h. P. falciparum luciferase growth in erythrocytes, 48 h. Potency, µM (top dose mostly 28.7 µM), usual class: inhibitors. actives 5.9% (n = 310,000). AID 504832
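Cell-based growth assay: transgenic P. falciparum expressing firefly luciferase, cultured in red cells within RPMI 1640 containing 0.5% w/v Albumax, 24 mM bicarbonate and gentamycin. A drop in luciferase activity indicates inhibition.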
HCV inhibitor – inhibitors of hepatitis C virus infection. Huh7.5.1 HCVcc-Cre infection, luciferase reporter, 44 h. Potency, µM (top dose mostly 41.8 µM), hits mostly inhibitors. actives 3.4% (n = 340,000). AID 651820
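Seed cells (1,000/well) for 4 h; treat with compound and infect with HCVcc-Cre, moi about 0.5. Incubate 44 h, then detect luciferase activity.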
AMA1-RON2 inh – inhibitors of Plasmodium falciparum AMA1-RON2 interaction. Potency, µM (series often up to 58.2 µM), usual class: inhibitors. AlphaScreen AMA1-biotinylated RON2 peptide binding. AID 720542. actives 0.2% (n = 360,000); further: nearly all actives have a fitted effect of over 45% in size
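AMA1 (3D7) with his tag at 25 nM final met compounds first, then biotinylated RON2 peptide at 25 nM; detection used donor plus acceptor beads, 10 µg/mL apiece, read by AlphaScreen after 30 min at room temperature.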
AmpC detergent – inhibitors of E. coli AmpC beta-lactamase with detergent; Potency, µM (doses to about 114 µM), actives largely listed as inhibitors; P00811; actives 0.041% (n = 370,000); AmpC hydrolysis of nitrocefin, absorbance 480 nm, 0.01% Triton; further: nearly all actives have a fitted effect of over 25% in size
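20 mM phosphate pH 7.0 + 0.01% (detergent screen) or 0.0001% Triton X-100; 5.3 nM AmpC reagent; cpd preinc 15 min RT; nitrocefin (800 uM stock) to start; A480 q20 s × 4 min; Activity was normalised to no-enzyme and no-compound control wells.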
Hits are given with their value; 0 = inactive; ? = inconclusive; - = no result given; [ ] = remark or other dose. Most compounds without a hit are left out; they make up all but 11% or so of the library. The call rests on the fitted dose curve; in most records, active means well fitted curve in the direction sought with a large enough effect; inconclusive means small, poorly fitted or top-dose-only effect, or another doubt; inactive means no such curve, though single readings can be large; an effect the other way counts as inactive or inconclusive.

SMILES	AmpC no deterg	Pf growth 96h	Pf growth 48h	HCV inhibitor	AMA1-RON2 inh	AmpC detergent
COc1ccc(-c2csc3ncnc(N4CCN(S(=O)(=O)c5cccc(Br)c5)CC4)c23)cc1	0	?	?	?	0	0
O=C(CSc1nc2nc3c(cc2c(=O)n1-c1ccccc1)CCCC3)Nc1ccccc1	0	12µM	?	?	0	?
Nc1nc(SCC(=O)Nc2ccccc2)nc2nc3c(cc12)CCCC3	16µM	0	0	?	0	0
COc1ccc(C(C[N+](=O)[O-])c2c(C)[nH]c3ccccc23)cc1OC (centres undefined)	0	?	2.08µM	?	0[2.32 µM]	0
O=C(CNC(=O)c1ccc(Cl)cc1)OCc1cc(=O)n2nc(C3CCCCC3)sc2n1	-	-	-	-	-	0
Cc1cc(C)nc(SCc2ccc([N+](=O)[O-])cc2)n1	0	0	0	0	0	0
COCCCN1C(=O)c2oc3ccccc3c(=O)c2C12C(=O)N(C)c1ccccc12 (centres undefined)	-	-	-	-	-	0
COc1cc(NC(=O)Nc2cccc(-c3noc(C)n3)c2)cc(OC)c1OC	-	-	-	-	-	0
Cc1ccc(Sc2ncccc2COC(=O)Nc2c(C)cccc2C)cc1	0	7.38µM	?	?	0	?
O=C(CSc1nc(=O)[nH]c2c1CCCC2)NCc1ccc(F)cc1	-	-	-	-	-	0
COc1ccc(CCn2c(C)nc3c(c(=O)c4ccccc4n3C)c2=O)cc1	0	4.7µM	?	?	0[11.6 µM]	0
CCOC(=O)C1=C(CC)OC(N)=C(C#N)C1c1ccc(OC)c(OC)c1OC (centres undefined)	0	?	0	0	0	0
O=C(CSc1nc(-c2ccccc2)nc2c1Cc1ccccc1O2)N1CCCCC1	-	-	-	-	-	0
CC(=O)Nc1cccc(/C(C)=N/NC(=O)c2cccc(S(=O)(=O)N3CCOCC3)c2)c1	0	11.7µM	0	0	0	0
CC(C)CN1CCC(=O)N([C@H](COc2ccccc2)Cc2ccccc2)CC1	0	12µM	?	0	0	?
Cc1ccc(N=C(NOCc2ccc(Cl)cc2Cl)c2nonc2N)c(C)c1	0	12µM	-	0	0	?
CC1=CC(C)(C)N(C(=O)CSc2nnc(-c3ccc(C)cc3)o2)c2ccc(C)cc21	0	9.3µM	-	?	0	0
O=P(C(Cl)Cl)(N1CCOCC1)N1CCOCC1	0	0	0	0	0	0
COC(=O)c1c(-c2ccc(OC)cc2)sc2ccc(N3CCOCC3)cc12	0	-	-	13µM	0	-
COc1ccc(-n2ccnc2)cc1	0	0	0	0	0	0
O=C(NCc1cccs1)C1CCCN(S(=O)(=O)c2cccs2)C1 (centres undefined)	0	-	0	0	0	0
CCCCOc1ccc(C(C)NC(=O)c2cccc(Nc3nc4ccccc4n4nnnc34)c2)cc1 (centres undefined)	-	-	-	-	-	0
CC(C)(C)c1ccc(C(=O)N2CCCC(c3nc4c(nnn4Cc4cccc(F)c4)c(=O)[nH]3)C2)cc1 (centres undefined)	-	-	-	-	-	0
CN(C)[C@@H]1C(=O)C(C(N)=O)=C(O)[C@@]2(O)C(=O)C3=C(O)c4c(O)ccc(Cl)c4[C@@](C)(O)C3C[C@@H]12 (some centres undefined)	0	?	0	0[8.37 µM]	0	?
O=C1N(Cc2cccc(C(F)(F)F)c2)c2ccccc2S(=O)(=O)N1c1cccc(Cl)c1	-	-	-	-	-	0
SMILES	AmpC no deterg	Pf growth 96h	Pf growth 48h	HCV inhibitor	AMA1-RON2 inh	AmpC detergent
CCOc1ccc(OCC)c2sc(C)nc12	0	0	0	10µM	0	0
O=C(/C(=N\Nc1ccccc1)Sc1nnnn1-c1ccccc1)c1ccccc1	1.1µM	0	0	0	0	?
O=C(/C=C/c1ccco1)Nc1ccc(Cl)c(-c2nc3cc(Cl)ccc3o2)c1	-	-	-	-	-	0
O=C(Nc1ccc(Oc2ccccc2)cc1)c1ccc(F)c(S(=O)(=O)N2CCN(c3ccccc3F)CC2)c1	-	-	-	-	-	0
COc1ccc(NC(=O)CSc2nc(N)c3cc4c(nc3n2)CCCC4)c(OC)c1	0	?	0	0	0	0
CCCc1nnc(NC(=O)CCC(=O)N2CCN(CCOC(c3ccccc3)c3ccccc3)CC2)s1	0	?	10.4µM	0	0	0
CC(C)(C)c1cc(=O)n(-c2ccccc2)[nH]1	0	10µM	?	0	0	0
Cc1ccc(NC(=O)Cn2c(-c3cncs3)nc3ccccc32)c(Br)c1	-	-	-	-	-	0
COc1ccc(-c2nc3n(n2)C(c2ccccc2OC)C(C(=O)Nc2cccnc2)=C(C)N3)cc1 (centres undefined)	-	-	-	-	-	0
CCc1noc(C)c1C(=O)OCC(=O)N1CCc2ccccc21	0	0	0	0	0	0
O=C(OCC(=O)N1CCc2ccccc21)c1ccccc1	0	0	0	?	0	0
COc1cccc(NC(=O)Cn2c(=O)n(-c3ccc(C)cc3)c(=O)c3ccc(C(=O)NCc4ccco4)cc32)c1	-	-	-	-	-	0
O=C1CCN(CCCc2ccccc2)CCN1[C@H](CO)Cc1ccccc1	0	0	0	0	0	0
Cc1cc(Cl)c2oc(C(=O)N3CCN(c4ccncc4)CC3)c(C)c2c1	-	-	-	1.3µM	0	-
CC1CCc2c(sc(NC(=O)CSc3ncn[nH]3)c2C#N)C1 (centres undefined)	0	0	0	11µM	0	0
Cc1ccc(O)c(NC(=O)CSc2n[nH]c(-c3ccccc3)n2)c1	0	?	0	11.2µM	0	0
COc1ccc(S(=O)(=O)N2CCCC(C(=O)NCc3ccc4c(c3)OCO4)C2)cc1 (centres undefined)	0	0	2.1µM	0	0	0
CC(C)(C)C(=O)/C(=C/c1ccc(Cl)cc1)n1cncn1	0	0	14.7µM	?	0	0
CC(C)C[C@H](NC(=O)NCc1ccccc1Cl)C(=O)O	0	0.93µM	0	0	0	0
O=C(/C=C\c1ccco1)c1ccc(NC(=O)c2ccco2)cc1	6.3µM	0	0	0	0	0
Cc1ccc(Cl)cc1N1CCN(S(=O)(=O)c2ccc3c(c2)CCN3C(=O)C2CCC2)CC1	-	-	-	-	-	0
CCOc1ccc(CCNC(=O)Cn2c(-c3cccs3)cc3ccccc32)cc1	-	-	-	-	-	0
CS(=O)(=O)N(CC(=O)N1CCN(c2ccccc2F)CC1)c1cc(C(F)(F)F)ccc1Cl	0	10.4µM	-	?	0	0
Nc1ccc(N2CCN(c3ncc(C(F)(F)F)cc3Cl)CC2)c(C(F)(F)F)c1	-	-	-	-	-	0
COc1ccc(C2CC(=O)N(CC(=O)Nc3ccc(C(F)(F)F)cc3)c3ccccc3S2)cc1 (centres undefined)	-	-	-	-	-	0
CC(C)CCNC(=O)C1CCC(CNc2c(N3CCCC3)c(=O)c2=O)CC1 (centres undefined)	0	0	12µM	0	0	0
O=C(Nc1ccccc1-c1ccccc1)c1ccco1	0	1.3µM	0	?	0	0
COc1ccc(-c2sc3ccc(OC)cc3c2C#CCCO)cc1	0	?	0	?	0	0

Assay outcomes from PubChem.
